# Measurements as given in PubChem BioAssay.
# “And” between values parts separate entries of the source, which are not always exact repeats. Identical values can stand only once. The source made the active and inactive calls. Unless noted, no stated cut-off is given here; in the data, active means nuclear beta-catenin stimulation mostly above about 4.2% (no sharp cut-off); inactive means mostly below about 10%.
# Tests used:
# [1] = stimulators of nuclear beta-catenin in C2C12, primary screen, imaging, WNT3A-conditioned medium, mouse C2C12, NPC library (AID 1117326); conditions: stronger effect = higher value; further: reference of the scale not given here
# [2] = liver-stage malaria parasite growth inhibition, primary screen, cell-based, HepG2, luciferase luminescence, HepG2 viability (AID 624349; in the data active means parasite load remaining mostly below about 12%, no sharp cut-off; inactive means mostly above about 10%;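 further: 100% = mean of DMSO negative control wells on the same plate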); conditions: P. berghei liver stage in HepG2, luciferase luminescence, concentration not given here; parasite load remaining: stronger effect = lower value; viability: measured here: HepG2 viability without parasites
Compound,nuclear beta-catenin stimulation ([1]; at 10 µM),"nuclear beta-catenin stimulation ([1]; stimulation, at 2 µM) [%]",parasite load remaining [2],viability [2]
COCCCOc1cc(C[C@@H](C[C@H](N)[C@@H](O)C[C@H](C(=O)NCC(C)(C)C(N)=O)C(C)C)C(C)C)ccc1OC,-0.6% (inactive),2.2,–,–
COc1cc(/C=C/C(=O)CC(=O)/C=C/c2ccc(O)c(OC)c2)ccc1O,1.5% (inactive),-2.5,–,–
Oc1cccc2[nH]ccc12,1.5% (inactive),-1.2,–,–
CC(C)NC[C@@H](O)COc1cccc2ccccc12,-0.4% (inactive),1.7,–,–
CCOC(=O)[C@H](CCc1ccccc1)N[C@@H](C)C(=O)N1CCC[C@H]1C(=O)O,4.4% (inactive),1.5,–,–
CCO/C([O-])=N/c1c[n+](N2CCOCC2)no1,0.8% (inactive),1.2,–,–
O=C1O[C@H](CO)[C@@H](O)[C@H](O)[C@H]1O,-1.1% (inactive),1,–,–
CCCc1ncc(C[n+]2ccccc2C)c(N)n1,-1.3% (inactive),-2,–,–
NC(=O)NC1NC(=O)NC1=O (stereo not given),-0.1% (inactive),1.1,–,–
CS(=O)(=O)c1ccc([C@@H](O)[C@@H](CO)NC(=O)C(Cl)Cl)cc1,2.7% (inactive),2.3,–,–
Cc1cccc(N(C)C(=S)Oc2ccc3ccccc3c2)c1,-0.1% (inactive),1.3,–,–
O=C(Nc1cccc(C2=NCCN2)c1)Nc1cccc(C2=NCCN2)c1,1.5% (inactive),4.9,–,–
O=C1C(=O)c2ccccc2C(O)=C1C1CCC(c2ccc(Cl)cc2)CC1 (stereo not given),2.2% (inactive),-1,–,–
CC(=O)Oc1cccc2c1C(=O)c1c(OC(C)=O)cc(C(=O)O)cc1C2=O,3.2% (inactive),3.4,–,–
CC1=C(C(=O)O)N2C(=O)[C@@H](NC(=O)[C@H](N)C3=CCC=CC3)[C@H]2SC1,-1.1% (inactive),-2.4,–,–
Cc1cc(-c2ccccc2)nnc1NCCN1CCOCC1,1.4% (inactive),0.5,–,–
COc1cc(C(=O)NCc2ccc(OCCN(C)C)cc2)cc(OC)c1OC,9.2% (inactive),5.8,–,–
NC(N)=NCCN1CCCCCCC1,0.1% (inactive),-0.3,–,–
O=c1cc(CO)occ1O,2.6% (inactive),0.4,–,–

Compound,nuclear beta-catenin stimulation ([1]; at 10 µM),"nuclear beta-catenin stimulation ([1]; stimulation, at 2 µM) [%]",parasite load remaining [2],viability [2]
Cc1ccc(C(C)C)cc2c(C)ccc1-2,-1.2% (inactive),0.2,–,–
CC1CCc2cc(F)cc3c(=O)c(C(=O)O)cn1c23 (stereo not given),3.1% (inactive),-1.1,–,–
Cc1c(Cl)cccc1Nc1ccccc1C(=O)O,1.9% (inactive),1.6,–,–
C[C@@H]1C[C@H]2[C@@H]3CCC4=CC(=O)C=C[C@]4(C)[C@@]3(F)[C@@H](O)C[C@]2(C)[C@@]1(O)C(=O)COP(=O)(O)O,1.2% (inactive),0.8,–,–
NC(N)=NS(=O)(=O)c1ccc(N)cc1,0.5% (inactive),0.1,–,–
O=C(O)c1ccccc1Nc1cccc(C(F)(F)F)c1,1.3% (inactive),2.3,–,–
Cn1c(=O)c2c(ncn2CC(O)CO)n(C)c1=O (stereo not given),-0.1% (inactive),0.8,–,–
CCCCCCCCNC(C)C(O)c1ccc(SC(C)C)cc1 (stereo not given),-5.4% (inactive),1.4,–,–
CN1CCN(c2cc3c(cc2F)c(=O)c(C(=O)O)cn3-c2ccc(F)cc2)CC1,0.8% (inactive),0.3,–,–
CC1(C)S[C@@H]2[C@H](NC(=O)[C@H](N)c3ccccc3)C(=O)N2[C@H]1C(=O)O,-0.1% (inactive),-0.4,–,–
C[N+]1(C)[C@@H]2CC(OC(=O)[C@H](CO)c3ccccc3)C[C@H]1[C@@H]1O[C@@H]12 (stereo not given in full),1.5% (inactive),0.9,–,–
CC(=O)OCC(=O)[C@@]1(O)[C@H](OC(C)=O)C[C@H]2[C@@H]3CCC4=CC(=O)C=C[C@]4(C)[C@@]3(F)[C@@H](O)C[C@@]21C,0.9% (inactive),1.1,–,–
NS(=O)(=O)c1cc2c(cc1Cl)NC(C(Cl)Cl)NS2(=O)=O (stereo not given),-0.1% (inactive),-0.1,–,–
C[n+]1c2cc(N)ccc2cc2ccc(N)cc21 (tested in a mixture with another compound),123% (active),8,–,–
COc1cc(NS(=O)(=O)c2ccc(N)cc2)nc(OC)n1,0.5% (inactive),0.4,–,–
O=c1[nH]cnc2c1ncn2[C@@H]1O[C@H](CO)[C@@H](O)[C@H]1O,-1% (inactive),3.1,–,–
C[C@]12CCC(=O)C=C1CC[C@@H]1[C@@H]2[C@@H](O)C[C@@]2(C)[C@H]1CC[C@]2(O)C(=O)COP(=O)(O)O,-0.6% (inactive),-0.1,–,–
CC(=O)Oc1cccc(O)c1,0.7% (inactive),2,139% (inactive) and 53% (inactive),92.8% and 100%
Cc1nnc(NS(=O)(=O)c2ccc(N)cc2)s1,-0.1% (inactive),1.2,77.8% (inactive) and 214% (inactive) and 50.9% (inactive),95.4% and 74.4% and 104%
